The values that follow come from PubChem BioAssay (NCI).

Assay [1] in a line: NCI Yeast Anticancer Drug Screen. Data for the rad50 strain (AID 155).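 Also: 0% = growth of vehicle-only cultures of the same strain.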 To be noted: S. cerevisiae rad50 strain growth inhibition, active compounds read high. The essentials:
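Relative growth inhibition (compound vs vehicle) was measured in yeast with a defined repair-gene alteration.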

Assay [2] in a line: NCI Yeast Anticancer Drug Screen. Data for the mec2-1 strain (AID 157). The note with it: S. cerevisiae mec2-1 strain, active compounds read high. The essentials: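 Readout is yeast growth inhibition, normalised to vehicle-treated controls, in the mec2-1 strain exposed to compound.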
The nature of assay [3]: NCI Yeast Anticancer Drug Screen. Data for the sgs1 mgt1 strain (AID 161).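 Also: 0% = growth of cultures given vehicle only.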 The note with it: S. cerevisiae sgs1 mgt1 strain, active compounds read high. The essentials: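 Percent growth inhibition was derived by comparing compound-exposed mutant yeast with vehicle-exposed cultures. The strain carries alterations in DNA damage repair.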
Assay [4] is described as follows: NCI Yeast Anticancer Drug Screen. Data for the cln2 rad14 strain (AID 165).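 Also: 0% = growth equal to vehicle treated cultures.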 To be noted: S. cerevisiae cln2 rad14 strain, active compounds read high. The essentials:
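Relative to vehicle controls, growth inhibition of compound-treated cln2 rad14 yeast was recorded.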

Assay [5] is described as follows: NCI Yeast Anticancer Drug Screen. Data for the bub3 strain (AID 167). To be noted: S. cerevisiae bub3 mutant strain, active compounds read high. The essentials:
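Screening used yeast with an engineered genetic alteration affecting cell cycle control. Compound-exposed cultures were compared with vehicle cultures, and reduced growth was taken as inhibition.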

Assay [6] can be described thus: NCI Yeast Anticancer Drug Screen. Data for the mlh1 rad18 strain (AID 175). To be noted: S. cerevisiae mlh1 rad18 strain growth inhibition, active compounds read high. The essentials: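 Test agents were incubated with a yeast strain of defined genotype (DNA damage repair defect). Inhibition of growth was derived by comparison with vehicle-exposed cultures.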
The mark [7] stands for this setting: at 5.0 µM (retest, dose inferred, filed as 0.5).
Where [8] appears, read: at 50.0 µM (retest, dose inferred, filed as 5.0).

The panel holds about 79,000 compounds, 15% with a hit somewhere; the sample as a whole holds those more often. Values without a mark were called inactive. Active and inactive are the calls of the source. Rule as the data show it: active = growth inhibition above about 70%; inactive = the rest.

In the case of `CC1=C(C)C(=O)C2=C(OCCCO2)C1=O`, the growth inhibition in assay [1] (setting [7]) is -9%; in assay [1] (setting [8]), -12%; in assay [1] (at 50.0 µM) it was -6.55%; in assay [2] (setting [7]), 9%; in assay [2] (setting [8]) it was -19%; in assay [2] (at 50.0 µM) it was -21.1%. Further, the growth inhibition in assay [3] (setting [7]) was -2%; in assay [3] (setting [8]), 11%; in assay [3] (at 50.0 µM), -0.8%; in assay [4] (setting [7]), -21%; in assay [4] (setting [8]) it was 5%; in assay [4] (at 50.0 µM), 5.35%. Besides, the growth inhibition was -13% in assay [5] (setting [7]); -19% in assay [5] (setting [8]); 48.8% in assay [5] (at 50.0 µM); -24% in assay [6] (setting [7]); -19% in assay [6] (setting [8]); 10% in assay [6] (at 50.0 µM).
Turning to `O=[N+]([O-])c1ccc(/C=N/O)o1`, the growth inhibition is 20% in assay [1] (setting [7]); 98% (active) in assay [1] (setting [8]); 98.2% (active) in assay [1] (at 50.0 µM); 6% in assay [2] (setting [7]); 99% (active) in assay [2] (setting [8]); 99.5% (active) in assay [2] (at 50.0 µM). The growth inhibition in assay [3] (setting [7]) is 5%; in assay [3] (setting [8]) it was 99% (active); in assay [3] (at 50.0 µM), 99.2% (active); in assay [4] (setting [7]), 49%; in assay [4] (setting [8]), 98% (active); in assay [4] (at 50.0 µM), 89% (active). Besides, the growth inhibition in assay [5] (setting [7]) was 13%; in assay [5] (setting [8]), 99% (active); in assay [5] (at 50.0 µM), 99.6% (active); in assay [6] (setting [7]), 44%; in assay [6] (setting [8]), 99% (active); in assay [6] (at 50.0 µM), 99% (active).
Regarding `Nc1ncnc(N2CCOCC2)c1N`, the growth inhibition was -1% in assay [1] (setting [7]); -5% in assay [1] (setting [8]); 11.7% in assay [1] (at 50.0 µM); 0% in assay [2] (setting [7]); 0% in assay [2] (setting [8]); 29.6% in assay [2] (at 50.0 µM). The growth inhibition is 3% in assay [3] (setting [7]); 0% in assay [3] (setting [8]); 0.95% in assay [3] (at 50.0 µM); -7% in assay [4] (setting [7]); 2% in assay [4] (setting [8]); 83.8% (active) in assay [4] (at 50.0 µM). For the same compound, the growth inhibition is -3% in assay [5] (setting [7]); -2% in assay [5] (setting [8]); -10.7% in assay [5] (at 50.0 µM); -4% in assay [6] (setting [7]); -6% in assay [6] (setting [8]); 83.5% (active) in assay [6] (at 50.0 µM).
Take `COc1cc2c[n+](C)c3c4cc(OC)c(OCc5ccccc5)cc4c(OCc4ccccc4)cc3c2cc1OC`: the growth inhibition is 33% in assay [1] (setting [7]); 96% (active) in assay [1] (setting [8]); 59.4% in assay [1] (at 50.0 µM); 14% in assay [2] (setting [7]); 93% (active) in assay [2] (setting [8]); 53.7% in assay [2] (at 50.0 µM). Further, the growth inhibition is 0% in assay [3] (setting [7]); 94% (active) in assay [3] (setting [8]); 51.1% in assay [3] (at 50.0 µM); 5% in assay [4] (setting [7]); 91% (active) in assay [4] (setting [8]); 96.6% (active) in assay [4] (at 50.0 µM). Moreover, the growth inhibition in assay [5] (setting [7]) was 16%; in assay [5] (setting [8]) it was 95% (active); in assay [5] (at 50.0 µM) it was 93.5% (active); in assay [6] (setting [7]) it was 18%; in assay [6] (setting [8]) it was 95% (active); in assay [6] (at 50.0 µM), 65.8%.
With `CCCCC1C(=O)N2c3ccccc3-c3ccccc3N2C1=O`, the growth inhibition in assay [1] (setting [7]) was -5%; in assay [1] (setting [8]), 30%; in assay [1] (at 50.0 µM) it was 65.5%; in assay [2] (setting [7]) it was 4%; in assay [2] (setting [8]) it was 33%; in assay [2] (at 50.0 µM), 6.8%. The growth inhibition in assay [3] (setting [7]) is -3%; in assay [3] (setting [8]), 23%; in assay [3] (at 50.0 µM) it was 43.2%; in assay [4] (setting [7]) it was -4%; in assay [4] (setting [8]), 8%; in assay [4] (at 50.0 µM), 14.8%. Besides, the growth inhibition in assay [5] (setting [7]) is 6%; in assay [5] (setting [8]), 10%; in assay [5] (at 50.0 µM), 17.4%; in assay [6] (setting [7]), 0%; in assay [6] (setting [8]) it was 34%; in assay [6] (at 50.0 µM) it was 35%.
For `CN(C)C(=S)/N=c1\ssc(=S)n1-c1ccccc1`, the growth inhibition is 17% in assay [1] (setting [7]); 100% (active) in assay [1] (setting [8]); -13.9% in assay [1] (at 50.0 µM); 39% in assay [2] (setting [7]); 99% (active) in assay [2] (setting [8]); -8.8% in assay [2] (at 50.0 µM). In addition, the growth inhibition in assay [3] (setting [7]) was 50%; in assay [3] (setting [8]) it was 100% (active); in assay [3] (at 50.0 µM), -13.1%; in assay [4] (setting [7]) it was 38%; in assay [4] (setting [8]), 99% (active); in assay [4] (at 50.0 µM) it was -17.1%. The growth inhibition is 46% in assay [5] (setting [7]); 100% (active) in assay [5] (setting [8]); -2.45% in assay [5] (at 50.0 µM); 23% in assay [6] (setting [7]); 99% (active) in assay [6] (setting [8]); 20.7% in assay [6] (at 50.0 µM).
With `CCOC(CC)C(O)(c1ccc(N(C)C)cc1)c1ccc(N(C)C)cc1` (configuration not stated), the growth inhibition in assay [1] (setting [7]) is -2%; in assay [1] (setting [8]), 94% (active); in assay [1] (at 50.0 µM) it was 98.3% (active); in assay [2] (setting [7]), -1%; in assay [2] (setting [8]), 69%; in assay [2] (at 50.0 µM), 98.2% (active). The growth inhibition is 0% in assay [3] (setting [7]); 95% (active) in assay [3] (setting [8]); 98.6% (active) in assay [3] (at 50.0 µM); -3% in assay [4] (setting [7]); 63% in assay [4] (setting [8]); 97.5% (active) in assay [4] (at 50.0 µM). The growth inhibition in assay [5] (setting [7]) was 4%; in assay [5] (setting [8]), 88% (active); in assay [5] (at 50.0 µM), 98.7% (active); in assay [6] (setting [7]) it was 1%; in assay [6] (setting [8]), 98% (active); in assay [6] (at 50.0 µM) it was 98.2% (active).
As to `Cc1ccc(S(=O)(=O)Nn2c(S)c(C#N)c(-c3ccc(Cl)cc3)c(C#N)c2=O)cc1`, the growth inhibition in assay [1] (setting [7]) is 29%; in assay [1] (setting [8]), 73% (active); in assay [1] (at 50.0 µM), 55.6%; in assay [2] (setting [7]), 17%; in assay [2] (setting [8]), 66%; in assay [2] (at 50.0 µM), 75.2% (active). Also, the growth inhibition in assay [3] (setting [7]) is 19%; in assay [3] (setting [8]), 91% (active); in assay [3] (at 50.0 µM) it was 81.8% (active); in assay [4] (setting [7]), 40%; in assay [4] (setting [8]), 56%; in assay [4] (at 50.0 µM) it was 32.4%. The growth inhibition in assay [5] (setting [7]) was 45%; in assay [5] (setting [8]), 79% (active); in assay [5] (at 50.0 µM), 65.9%; in assay [6] (setting [7]), 24%; in assay [6] (setting [8]), 56%; in assay [6] (at 50.0 µM), 73.8% (active).
Take `Nc1cc(Br)c2cccnc2c1O`: the growth inhibition is 81% (active) in assay [1] (setting [7]); 98% (active) in assay [1] (setting [8]); 97.2% (active) in assay [1] (at 50.0 µM); 44% in assay [2] (setting [7]); 98% (active) in assay [2] (setting [8]); 94.7% (active) in assay [2] (at 50.0 µM). In addition, the growth inhibition in assay [3] (setting [7]) is 67%; in assay [3] (setting [8]), 98% (active); in assay [3] (at 50.0 µM) it was 98% (active); in assay [4] (setting [7]), 28%; in assay [4] (setting [8]), 98% (active); in assay [4] (at 50.0 µM) it was 94.2% (active). In addition, the growth inhibition in assay [5] (setting [7]) was 35%; in assay [5] (setting [8]), 98% (active); in assay [5] (at 50.0 µM), 93.7% (active); in assay [6] (setting [7]), 86% (active); in assay [6] (setting [8]) it was 98% (active); in assay [6] (at 50.0 µM) it was 95.7% (active).
